{"source": "PubChem BioAssay (Tox21)", "note": "Records with an inconclusive call do not appear. Calls of active or inactive are those of the source. The call rests on the fitted dose curve; in most records, active means well fitted activation curve with a large enough effect in the signal ratio in the repeat runs (not every such curve was filed as active); inconclusive means weak or mixed curves; inactive means flat fitted curve, though single readings scatter; the % refers to the signal ratio. On the % scale 0 is the no-effect control and ±100 the full control effect.", "data": [{"experiment": "p53 small molecule agonists, cell-based qHTS assay (AID 1963582)", "settings": "HCT-116 p53RE-bla reporter, beta-lactamase FRET ratio, 16 h; series mostly up to 66 µM; activation: at the top concentration", "text": "National Center for Advancing Translational Sciences [NCATS]\nDivision of Preclinical Innovation [DPI]\nU.S. Environmental Protection Agency [EPA]\nNational Institutes of Environmental Health Sciences [NIEHS]\nNational Toxicology Program [NTP]\nU.S. Food and Drug Administration [FDA]\np53, a tumor suppressor protein, is activated following cellular insult, including DNA damage and other cellular stresses. The activation of p53 regulates cell fate by inducing DNA repair, cell cycle arrest, apoptosis, or cellular senescence. The activation of p53, therefore, is a good indicator of DNA damage and other cellular stresses. […] The activation of the reporter gene under culture conditions can be detected by fluorescence intensity. This cell line was used to screen the Tox21 10K compound library in a 1536-well plate format and to identify agonists that activate the p53 signaling pathway.\nTox21 Assay Protocol Summary:\nThe p53RE-bla cells were dispensed at 4,000 cells/5 ul/well in 1536-well black wall/clear bottom plates using a Multidrop dispenser. After the assay plates were incubated at a 37 C/5% CO2 incubator for 5 hours, 23 nL of compounds dissolved in DMSO, positive controls or DMSO only was transferred to the assay plate by a pin tool. The plates were incubated at 37 C for 16 hours. After 1 uL of LiveBLAzerTM B/G FRET substrate was added using a Flying Reagent Dispenser, the plates were incubated at room temperature for 2 hours, and fluorescence intensity was measured by an Envision plate reader.", "values": [{"molecule": "CNC(=O)Oc1cccc2c1OC(C)(C)O2", "Potency": "inactive"}, {"molecule": "O=S(=O)(c1ccccc1)c1ccccc1", "activation": "5.7% (inactive)"}, {"molecule": "CC(Oc1ccc(Cl)cc1Cl)C(=O)O", "note": "(stereo not given)", "activation": "-4.9% (inactive)"}, {"molecule": "N#CCC#N", "activation": "1.85% (inactive)"}, {"molecule": "Nc1ccc(Cl)cc1", "activation": "-2.85% (inactive)"}, {"molecule": "Nc1c(Br)cc([N+](=O)[O-])cc1[N+](=O)[O-]", "activation": "-1.96% (inactive)"}, {"molecule": "C=CCc1ccccc1O", "activation": "-1.36% (inactive)"}, {"molecule": "N#CCNCC#N", "activation": "3.17% (inactive)"}, {"molecule": "N#Cc1ccc(Cl)cc1", "activation": "1.73% (inactive)"}, {"molecule": "COC(C)(C)CCCC(C)C/C=C/C(C)=C/C(=O)OC(C)C", "note": "(stereo not given)", "activation": "-1.78% [at 30.3 µM] (inactive)"}, {"molecule": "O=C(O)C(Cl)(Cl)Cl", "Potency": "inactive"}, {"molecule": "CCC(=O)c1ccccc1", "activation": "0.0436% (inactive)"}, {"molecule": "CC(O)CN(CC(C)O)CC(C)O", "note": "(stereo not given)", "Potency": "inactive"}, {"molecule": "C=CC(=O)OCCO", "activation": "-3.39% (inactive)"}, {"molecule": "CC(=O)CC(c1ccc(Cl)cc1)c1c(O)c2ccccc2oc1=O", "note": "(stereo not given)", "activation": "-6.29% (inactive)"}, {"molecule": "O=[N+]([O-])c1ccccc1O", "Potency": "inactive"}, {"molecule": "CCN(N=O)C(N)=O", "Potency": "inactive"}, {"molecule": "CCCCCCC#N", "activation": "0.296% (inactive)"}, {"molecule": "Nc1ccc([N+](=O)[O-])cc1N", "Potency": "inactive"}, {"molecule": "CCC(=O)OC1(c2ccccc2)CCN(C)CC1", "activation": "-0.274% (inactive)"}, {"molecule": "COc1ccc(O)c(C(C)(C)C)c1", "Potency": "inactive"}, {"molecule": "O=C(Cl)/C=C/C(=O)Cl", "activation": "-0.584% (inactive)"}, {"molecule": "CCCCC(CC)C(=O)Cl", "note": "(stereo not given)", "Potency": "inactive"}, {"molecule": "CCC12COCN1COC2", "Potency": "inactive"}, {"molecule": "CCCCCCOC(=O)c1ccccc1C(=O)OCCCCCC", "activation": "4.47% (inactive)"}, {"molecule": "NC(=O)c1cc([N+](=O)[O-])cc([N+](=O)[O-])c1", "activation": "-1.06% [at 30.3 µM] (inactive)"}, {"molecule": "N#Cc1ccncc1", "activation": "-0.0767% (inactive)"}, {"molecule": "CC1COC2(c3ccccc3Cl)c3cc(Cl)ccc3NC(=O)CN12", "note": "(stereo not given)", "activation": "-4.29% [at 30.3 µM] (inactive)"}, {"molecule": "Cc1ccc2cc(C)ccc2c1", "activation": "0.206% (inactive)"}, {"molecule": "O=C(O)C(F)(F)C(F)(F)C(F)(F)C(F)(F)C(F)(F)C(F)(F)F", "activation": "-2.59% (inactive)"}, {"molecule": "CCOC(=S)S", "Potency": "inactive"}, {"molecule": "CCBr", "activation": "-1.91% (inactive)"}, {"molecule": "ClCCOCOCCCl", "activation": "-0.649% (inactive)"}, {"molecule": "Cc1cnc(C2=NC(C)(C(C)C)C(=O)N2)c(C(=O)O)c1", "note": "(stereo not given)", "activation": "0.354% (inactive)"}, {"molecule": "CCOP(=S)(OCC)SCCSCC", "Potency": "inactive"}, {"molecule": "FC(F)(F)c1ccc(Cl)cc1", "activation": "8.85% (inactive)"}, {"molecule": "OCC(O)CO", "Potency": "inactive"}, {"molecule": "CC(C)N(C(=O)SCC(Cl)=C(Cl)Cl)C(C)C", "Potency": "inactive"}, {"molecule": "CCCCCCCCCCCCCCCCn1cc[n+](C)c1", "Potency": "inactive"}, {"molecule": "CC(C)OC(=S)S", "activation": "-3.37% (inactive)"}]}]}
